Pf Dd2 inh = qHTS Primary assay for Inhibitors of Plasmodium falciparum Dd2 growth in vitro; P. falciparum Dd2 growth, SYBR Green, 72 h; Potency, µM (series often up to 28.9 µM), for the others: top-dose activity, negative = inhibition, most hits filed as inhibitors; actives 4.3% (n = 120,000); AID 1347417, 2020; active = well fitted inhibition curve with a large enough effect;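 note: plate controls were DMSO vehicle for no effect and reference drug for full effect; nearly all actives have a fitted effect of over 65% in size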
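Readout: SYBR Green fluorescence, 485 nm excitation, 535 nm emission, after ~16 h lysis at 37C. Before that, Dd2-infected red cells (2.5% hematocrit) grew 72 h with compound, 29 uM top final concentration.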
Active calls of the source: *; i = inactive; ! = not confirmed by another sample; [ ] = dose if it differs, or a comment. This is one part of a sample in which hits are shown more often than they occur. Potency is the fitted concentration of half-maximal effect.

SMILES	Pf Dd2 inh
COC[C@@]12CC[C@@H](N3CCOCC3)C[C@H]1CCN(c1nccc(NC(C)C)n1)C2	i
O=C(NCc1nnc2n1CCCC2)[C@H]1CNC[C@H](C(=O)N2CCCC2)C1	13%
O=C(c1ccccc1F)N1CCn2c(nnc2[C@@H]2C[C@@H](O)CN2Cc2ccccc2)C1	6%
CC(=O)N1CC(=O)Nc2ccc(F)cc2C1c1ccccc1 (centres undefined)	20%
COc1ccc(-c2noc(-c3cccn3CC(=O)Nc3ccc(C)c(C)c3)n2)cc1F	i
COCCN1C(=O)c2ccccc2C(C(=O)NC2CCCCC2)C12CCCC2 (centres undefined)	-1%
CCc1ccccc1Nc1nn2c(=O)c3ccc(C(=O)NC4CCCCC4)cc3nc2s1	-20%
O=C1CC(c2ccccc2)N(Cc2ccc(F)c(F)c2)CCCCCN1 (centres undefined)	10µM*
COc1ccc2[nH]c3c(c2c1)CCNC31CCN(C(=O)CC(C)C)CC1	7.9µM*
Cc1cccc(-c2noc([C@@H]3Cc4nc[nH]c4CN3C(=O)Nc3cccc(C#N)c3)n2)c1	-27%[44.1 µM]
CCOc1ccc(CN2C(=O)c3ccccc3Sc3ccc(C(=O)NCc4ccc(C)cc4)cc32)cc1	13µM*
COc1ccc(-c2ccnc(N[C@H]3CO[C@H]4[C@@H]3OC[C@@H]4NC(=O)NCc3ccccc3)n2)cc1	5µM*
COc1ccc(C(=O)N2CC(c3nc(CCN(C)C(=O)C4CC4)no3)C2)c(OC)n1	-1%
CCCc1cc(N2CCC(NCCOC(C)C)CC2)nc(C)n1	-15%
Cc1ccc(NC(=O)CSc2nc(-c3ccco3)cc(C(F)(F)F)n2)cc1C	-29%
C=Cc1ccc(CSc2nnc(C)n3c2cc2occc23)cc1	-1%
CCCSCCCNC(=O)c1ccc2c(c1)sc1nc(-c3ccc(OCC)cc3)cn12	3.5µM*
Cc1nc(N2CCCC2)ncc1C(=O)Nc1ccc(OC(F)(F)F)cc1	i
O=C1CCN(C(=O)C2(c3ccccc3)CC2)CCCCCCN1	-23%
COc1ccc(S(=O)(=O)N2C[C@@H]3C[C@H](C2)c2ccc(NS(=O)(=O)c4cccs4)c(=O)n2C3)cc1	3%
Cc1ccc(C)c(Cn2nnc(C(=O)NCc3ccc(Cl)cc3Cl)c2N)c1	4.5µM*
FC(F)(F)c1ccc(CN2CCn3c(nnc3C3CCCNC3)C2)cc1 (centres undefined)	-18%
CCOC(=O)C1=C(C)N=C2SC=C(CC(=O)NCC3CCCO3)N2C1c1ccccc1F (centres undefined)	i
CCOC(=O)CCNC(=O)N1CCC[C@H](n2c(=O)n(CC3CC3)c3cccnc32)C1	-15%
Cc1ccccc1C(=O)N1CCC2(CC1)C(=O)NCN2Cc1ccc(Cl)cc1	-13%
SMILES	Pf Dd2 inh
CC(C)C1CN(c2ccc(C#N)cn2)CCC(=O)N1Cc1ccc(F)cc1 (centres undefined)	-14%
CCc1ccc(C2C(C(=O)Nc3ccccc3OC)=C(C)Nc3nc(SCc4ccccc4)nn32)cc1 (centres undefined)	-9%
COc1ccc(C(=O)N2Cc3[nH]cnc3C[C@H]2c2nc(-c3ccc(OC(F)(F)F)cc3)no2)cc1	-14%
Cc1ccc(Cl)cc1N1CCN(C(=O)CCSCc2ccccc2F)CC1	i
COc1ccc(S(=O)(=O)N2[C@@H]3CC[C@H]2CC(NC(=O)c2ccncc2)C3)cc1OC (some centres undefined)	7%
OCC1(CN2CCCC2)CCN(Cc2cccc(O)c2)CC1	-6%
C[C@H](O)c1onc(-c2ccccc2)c1C(=O)N1CCCCCC1	-16%[44.1 µM]
O=C(c1ccccc1)N1CCC(N2CC3CC(C2)[C@H]2CCCC(=O)N2C3)CC1 (some centres undefined)	12%
CC(C)C[C@H](CO)NC(=O)C[C@@H]1c2nc(NC(=O)C(C)(C)C)sc2C[C@@H]2[C@](C)(CO)[C@H](O)CC[C@]21C	8.9µM*
Cc1noc([C@@H]2CN(Cc3cc(Cl)ccc3F)C[C@H]2CO)n1	-12%
CC(=O)N1CCc2c(sc3c2c(=O)n(-c2cc(Cl)ccc2C)c(=O)n3Cc2ccccc2F)C1	10µM*
COc1ccc(NC(=O)c2c(OC)cc(=O)n3c2CCCC3)cc1	-22%
CC(=O)Nc1ccc(CN2C3CCC2CN(C(=O)Nc2ccccc2F)C3)cc1	i
COc1ccc(C(CNC(=O)COc2cc(C)cc(C)c2)N2CCCCC2)cc1 (centres undefined)	i
CCCNC(=O)O[C@@H]1CC[C@]2(C)C(CC[C@@H](O)[C@H]2CC(=O)NCc2ccc(F)cc2)[C@]1(C)CO (some centres undefined)	i
O=C(O)c1ccc(-c2nnc3ccc(NC(=O)C4CCC4)cn23)cc1	-11%
Cn1nccc1C(=O)N1CCC2(CC1)CC(Cc1nc(C3CC3)no1)CCO2 (centres undefined)	i
COc1ccccc1NC(=O)N(C)CC1CCOCC1	31%
Cc1cccc(-c2nc3cnccn3c2NCCC(=O)NCc2ccc3c(c2)OCO3)c1	i
CCOC(=O)c1cc(-c2ccccc2)n(CCC(=O)Nc2ccc(C)cc2Cl)c1C	-47%
COc1ccc(CNC(=O)C(=O)Nc2ccc(OC)cc2OC)cc1	5.6µM*
COc1cccc(C(=O)NCCn2ccn3nc(-c4ccc(C)cc4C)cc3c2=O)c1OC	i
COc1ccc(-c2noc(-c3nc(Cc4ccccc4)no3)n2)cc1	i
O=C(COc1ccccc1)N1CCOC[C@H](Oc2ccc(C(F)(F)F)cc2)C1	-1%[44.1 µM]
O=C(NC1CCCC1)c1ccc(CSc2nc3cccnc3n2Cc2ccccc2)cc1	13%
SMILES	Pf Dd2 inh
CCN(CC)c1cc(CCC(=O)N(C)CCc2ccncc2)ccn1	-14%
CN1CCNc2cc(Nc3ccncc3)ncc2C1	52%[44.1 µM]
O=C(Nc1ccc(-c2nnc3n2CCCC3)cc1)c1cc(F)ccc1F	i
COc1cccc(N2C(=O)NC(=NC3CCCCC3)C23CCCN(C(=O)c2ccc(C)cc2)C3)c1 (centres undefined)	13%
O=c1oc2c(CN3CCCC3)c(O)ccc2cc1-c1ccccc1	11µM*
COc1cccc(C(=O)N2C[C@@H](CO)[C@H](c3nc(C4CC4)no3)C2)c1	3%
NC(=O)[C@@H](Cc1c[nH]c2ccccc12)NC(=O)C1=C[C@@H](NS(=O)(=O)c2cccs2)[C@@H](O)[C@H](O)C1	9%
O=C1Nc2ccccc2CC12CCN(Cc1ccc(OC(F)(F)F)cc1)C2 (centres undefined)	11µM*
COc1ccc(NC(=O)N2CCCCC2c2n[nH]c(C)n2)cc1 (centres undefined)	4%
COC(=O)c1cc2n(n1)CCCN(C(=O)c1cc(C)nc3ccc(C)cc13)C2	-2%
O=C(CCc1nc(-c2ccccc2)no1)NC1CCCN(CCCc2ccccc2)C1 (centres undefined)	7.1µM*
COCCOc1cc(C)c2c(c1C)C[C@H](C(C)C(=O)N1CCC(O)CC1)CC2 (some centres undefined)	-5%[44.1 µM]
Cc1cccc(NC(=O)CSc2nnc(C)c(=O)[nH]2)c1	49%
CCOCCOC1CCN(C(=O)Nc2ccc3c(c2)OCCO3)CC1	8%
COCCN1C(=O)[C@@H]2C[C@@H](CN2C(C)C)Oc2ccccc21	-34%[44.1 µM]
CC(=O)N1CC2(CCN(Cc3cscn3)CC2)CC1C(=O)O (centres undefined)	-7%

Screening data deposited in PubChem BioAssay by National Center for Advancing Translational Sciences (NCATS).
